Holding throughout (assay): NCI-60 one-dose screen, 48 h (100 = growth as untreated, 0 = no growth, -100 = all killed)
One experiment relates to HT29 colon. The note with it: 10 µM unless noted.
For another experiment, the system named is SNB-75 CNS. The note with it: 10 µM unless noted.
The next experiment deals with SNB-19 CNS. Particulars: 10 µM unless noted.
The subject of a further experiment is U251 CNS. The note with it: 10 µM unless noted.
The subject of the next experiment is PC-3 prostate. The note with it: 10 µM unless noted.
The test system of a further experiment is SK-MEL-5 melanoma. Particulars: 10 µM unless noted.
The next experiment concerns UACC-62 melanoma. The note with it: 10 µM unless noted.
For the next experiment, the system named is LOX IMVI melanoma. Particulars: 10 µM unless noted.
The next experiment concerns SK-MEL-28 melanoma. The note with it: 10 µM.
A further experiment deals with SK-MEL-2 melanoma. The note with it: 10 µM unless noted.
In the next experiment the test system is SN12C renal. Particulars: 10 µM unless noted.
A further experiment concerns UO-31 renal. Particulars: 10 µM unless noted.
The next experiment concerns TK-10 renal. Particulars: 10 µM unless noted.
The test system of the next experiment is ACHN renal. The note with it: 10 µM unless noted.
The test system of the next experiment is CAKI-1 renal. The note with it: 10 µM unless noted.
In a further experiment the test system is A498 renal. Particulars: 10 µM unless noted.
A further experiment relates to CCRF-CEM leukemia. Particulars: 10 µM unless noted.
A further experiment relates to MOLT-4 leukemia. Particulars: 10 µM unless noted.
Another experiment concerns SR leukemia. The note with it: 10 µM unless noted.

Each structure is given as a SMILES string. About 83,000 compounds went through this panel and 20% of them were active in at least one assay; those are over-represented in the sample as a whole.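 For each line, cells grew in 96-well plates with the test compound present at a single concentration for 48 hours.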 A number with no mark means an inactive call. The source made the active and inactive calls. Rule for the calls: active = growth percent below 10; inactive = the rest.

`COc1ccc(Cn2cc(Cn3c(=O)c(-c4nc5ccccc5[nH]4)cc4ccccc43)nn2)c(OC)c1OC`: the growth is 4.85% (active) with HT29 colon; -74% (active) in the experiment with SNB-75 CNS; 22.8% in the experiment on SNB-19 CNS; 12.7% with U251 CNS; 17% with PC-3 prostate; 5.92% (active) with SK-MEL-5 melanoma. Further, the growth was 23.2% in the experiment on UACC-62 melanoma; 18.9% in the experiment on LOX IMVI melanoma; 50.1% in the experiment with SK-MEL-28 melanoma; 28% with SK-MEL-2 melanoma; 18.7% with SN12C renal; 18.2% with UO-31 renal. In addition, the growth with TK-10 renal is 33.9%; in the experiment on ACHN renal, 35%; in the experiment on CAKI-1 renal, 21.7%; in the experiment on A498 renal it was -27.4% (active); in the experiment on CCRF-CEM leukemia it was 22.6%; in the experiment on MOLT-4 leukemia, 17.9%. Besides, in the experiment on SR leukemia, the growth is 21.8%.

For the compound `Cc1ccc(C)c(-c2csc(Nc3ccc(C)c(C)c3)n2)c1`, the growth in the experiment with HT29 colon was 4.56% (active); in the experiment with SNB-75 CNS, 34%; in the experiment on SNB-19 CNS, 84%; with U251 CNS, 8.11% (active); in the experiment on PC-3 prostate, 63.9%; in the experiment on SK-MEL-5 melanoma it was -92.3% (active). The growth in the experiment on UACC-62 melanoma is 49.2%; with LOX IMVI melanoma it was -67.9% (active); in the experiment with SK-MEL-28 melanoma it was -93.3% (active); with SK-MEL-2 melanoma, 31.6%; in the experiment with SN12C renal, 66.3%; with UO-31 renal, 40.3%. Also, the growth is 51.6% in the experiment on TK-10 renal; 58.9% with ACHN renal; 78.2% in the experiment with CAKI-1 renal; 65.7% in the experiment on A498 renal; 6.99% (active) in the experiment on CCRF-CEM leukemia; 24.9% in the experiment on MOLT-4 leukemia. Further, the growth in the experiment with SR leukemia was -6.45% (active).

Consider `O=S(=O)(c1ccccc1)n1cc2c(c1-c1ccccc1)CCc1sc(Nc3ccccc3)nc1-2`, for which the growth in the experiment on HT29 colon is 93%; with SNB-75 CNS, 93%; with SNB-19 CNS, 95.2%; with U251 CNS it was 78.5%; in the experiment with PC-3 prostate, 69.8%; in the experiment with SK-MEL-5 melanoma, 88.3%. Also, the growth in the experiment on UACC-62 melanoma is 78.4%; in the experiment with LOX IMVI melanoma, 77.8%; in the experiment with SK-MEL-28 melanoma it was 106%; with SK-MEL-2 melanoma it was 93.4%; with SN12C renal it was 77.1%; with UO-31 renal, 70.4%. The growth in the experiment on TK-10 renal is 100%; in the experiment on ACHN renal, 77.9%; in the experiment with CAKI-1 renal, 75.8%; in the experiment with A498 renal, 89.4%; in the experiment with CCRF-CEM leukemia, 72.6%; in the experiment with MOLT-4 leukemia it was 76%. In addition, the growth in the experiment with SR leukemia was 79.3%.

Turning to `O=C(Nc1nc2c(s1)CCc1c-2c(Br)n(Cc2ccccc2)c1Br)c1ccccc1`, the growth in the experiment with HT29 colon was 51.6%; in the experiment on SNB-75 CNS, -10.7% (active); with SNB-19 CNS, 65.7%; in the experiment with U251 CNS it was 57.3%; in the experiment on PC-3 prostate, 67.3%; in the experiment with SK-MEL-5 melanoma, 41%. Also, the growth in the experiment on UACC-62 melanoma is 62.4%; in the experiment on LOX IMVI melanoma, 68.5%; in the experiment on SK-MEL-28 melanoma, 66%; with SK-MEL-2 melanoma, 89.4%; with SN12C renal, 87.7%; in the experiment on UO-31 renal, 57.6%. Also, the growth was 54.9% in the experiment with TK-10 renal; 46.8% in the experiment on ACHN renal; 67.4% in the experiment on CAKI-1 renal; 75% in the experiment with A498 renal; 77% with CCRF-CEM leukemia; 83.1% in the experiment with MOLT-4 leukemia. Further, in the experiment with SR leukemia, the growth is 70.3%.

`Nc1ccc(-c2nc3cc(Oc4ccc(Oc5ccc6[nH]c(-c7ccc(N)cc7)nc6c5)cc4)ccc3[nH]2)cc1`: the growth with HT29 colon was 70.2%; in the experiment on SNB-75 CNS, 115%; with SNB-19 CNS it was 110%; in the experiment with U251 CNS, 96.6%; with PC-3 prostate, 115%; in the experiment with SK-MEL-5 melanoma, 87.5%. Further, the growth in the experiment with UACC-62 melanoma was 58.8%; in the experiment on LOX IMVI melanoma, 99.2%; in the experiment on SK-MEL-28 melanoma, 101%; in the experiment on SK-MEL-2 melanoma, 82.1%; in the experiment on SN12C renal it was 90.4%; in the experiment with UO-31 renal, 97.7%. Also, the growth with TK-10 renal was 112%; in the experiment on ACHN renal it was 101%; in the experiment on CAKI-1 renal, 120%; with A498 renal, 91.5%; with CCRF-CEM leukemia, 100%; with MOLT-4 leukemia it was 96.8%. In the experiment with SR leukemia, the growth is 91.9%.

With `COc1ccc(Cn2c(Br)c3c(c2Br)-c2nc(N)sc2CC3)cc1`, the growth in the experiment on HT29 colon was 16.8%; in the experiment on SNB-75 CNS it was 38.2%; in the experiment on SNB-19 CNS it was 66.9%; with U251 CNS it was 36.5%; in the experiment on PC-3 prostate, 56.6%; with SK-MEL-5 melanoma it was 15.1%. In addition, the growth in the experiment with UACC-62 melanoma is 27.5%; in the experiment with LOX IMVI melanoma it was 35.7%; with SK-MEL-28 melanoma it was 46.1%; in the experiment on SK-MEL-2 melanoma, 22%; with SN12C renal, 41.2%; in the experiment on UO-31 renal, 52.4%. In addition, the growth in the experiment on TK-10 renal is 71.1%; with ACHN renal, 55.2%; in the experiment with CAKI-1 renal, 39%; in the experiment with A498 renal, 11.6%; in the experiment on CCRF-CEM leukemia it was 4.26% (active); with MOLT-4 leukemia it was 4.01% (active). In addition, in the experiment on SR leukemia, the growth was 4.13% (active).

Regarding `COc1ccc(-c2nsc3c2NC(=O)CC3c2ccsc2)cc1` (configuration not stated), the growth in the experiment with HT29 colon was 0.633% (active); in the experiment with SNB-75 CNS, 10.4%; with SNB-19 CNS, 50%; in the experiment with U251 CNS, 20.4%; in the experiment on PC-3 prostate, 24.3%; in the experiment on SK-MEL-5 melanoma it was 22%. The growth is 24.9% in the experiment with UACC-62 melanoma; 33.4% in the experiment on LOX IMVI melanoma; 42.7% with SK-MEL-28 melanoma; 45.5% with SK-MEL-2 melanoma; 41.9% in the experiment on SN12C renal; 45% with UO-31 renal. In addition, the growth with TK-10 renal is 53.2%; in the experiment with ACHN renal it was 41.9%; in the experiment with CAKI-1 renal, 27.6%; with A498 renal, 0.156% (active); with CCRF-CEM leukemia it was -7.06% (active); with MOLT-4 leukemia, 17.5%. The growth in the experiment on SR leukemia was 19.2%.

Regarding `COc1ccc(/C=C/C(=O)c2ccc3cc(OC)c(OC)cc3c2)cc1OC`, the growth in the experiment with HT29 colon was 6.78% (active); in the experiment on SNB-75 CNS it was 49.7%; in the experiment on SNB-19 CNS, 71.9%; in the experiment on U251 CNS it was 22.8%; in the experiment with PC-3 prostate, 42%; in the experiment on SK-MEL-5 melanoma it was 36.7%. For the same compound, the growth in the experiment with UACC-62 melanoma is 57.6%; in the experiment on LOX IMVI melanoma, 6.59% (active); with SK-MEL-28 melanoma, 96.3%; with SK-MEL-2 melanoma, 83.6%; in the experiment with SN12C renal it was 32.2%; in the experiment on UO-31 renal, 27.7%. The growth with TK-10 renal is 65.1%; in the experiment with ACHN renal it was 55.4%; in the experiment on CAKI-1 renal, 30.2%; with A498 renal, 70.9%; with CCRF-CEM leukemia, 32.8%; with MOLT-4 leukemia, 30.7%. Further, the growth in the experiment on SR leukemia is 3.83% (active).

The values above are taken from PubChem BioAssay (NCI).
